{"source": "PubChem BioAssay AID1529", "about": "(NMMLSC, 2009)", "note": "About 4,200 (1.4%) of roughly 290,000 compounds were called active. The list comes from a sample in which actives are over-represented; it also holds similar structures and randomly drawn compounds. A number with no mark means an inactive call.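 How the source made its calls: active means binding response more than 3 SD above or below the average of its plate-row segment, actives on both sides; inconclusive means wells at one plate position flagged as instrument error; inactive means the rest.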", "data": [{"target": "Mitogen-activated protein kinase kinase kinase 3 (Homo sapiens) (UniProt Q99759)", "sequence (Q99759 whole entry, looked up)": "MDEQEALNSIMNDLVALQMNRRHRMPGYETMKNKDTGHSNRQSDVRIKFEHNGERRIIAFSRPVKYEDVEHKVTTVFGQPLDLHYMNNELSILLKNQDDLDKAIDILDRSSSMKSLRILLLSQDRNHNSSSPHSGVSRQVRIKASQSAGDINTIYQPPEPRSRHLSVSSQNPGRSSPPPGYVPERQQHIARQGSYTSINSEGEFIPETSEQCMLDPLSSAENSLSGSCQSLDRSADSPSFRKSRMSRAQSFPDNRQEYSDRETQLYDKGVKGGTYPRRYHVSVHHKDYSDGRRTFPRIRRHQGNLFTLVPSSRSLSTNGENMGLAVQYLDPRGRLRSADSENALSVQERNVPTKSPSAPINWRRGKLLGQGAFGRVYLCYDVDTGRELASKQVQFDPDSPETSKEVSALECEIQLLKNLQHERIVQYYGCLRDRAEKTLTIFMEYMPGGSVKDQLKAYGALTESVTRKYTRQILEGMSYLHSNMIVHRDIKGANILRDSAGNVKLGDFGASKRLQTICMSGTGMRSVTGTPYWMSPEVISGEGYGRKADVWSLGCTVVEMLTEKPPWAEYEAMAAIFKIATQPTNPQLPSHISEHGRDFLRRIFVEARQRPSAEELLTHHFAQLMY", "assay": "compounds raising or lowering MEK5 association with MEKK3 PB1 – biochemical, wildtype MEKK3, multiplex bead flow cytometry, Alexa488-MEK5, primary screen (AID 1529);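 further: Alexa488 bead fluorescence after subtracting the streptavidin-only scavenger bead signal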", "details": "bead-based flow cytometry, Alexa488-MEK5 binding to MEKK3; at 10 µM; actives lie on both sides; 0 = blocked by unlabeled MEK5, 100 = vehicle", "values": [{"smiles": "O=C(N/N=C/c1ccc(OCc2ccccc2)cc1)c1ccc(O)cc1", "binding response (% of control)": "119%"}, {"smiles": "O=C(N/N=C/c1cccc([N+](=O)[O-])c1)c1ccncc1", "binding response (% of control)": "107%"}, {"smiles": "COc1ccc(Cl)cc1NC(=O)C(C)N1CCc2ccccc21", "note": "(stereo not drawn)", "binding response (% of control)": "100%"}, {"smiles": "O=C(CN1CCN(Cc2ccccc2)CC1)Nc1ccc(F)c(F)c1", "binding response (% of control)": "104%"}, {"smiles": "COc1ccccc1NC(=S)N1CCN(c2ccc(F)cc2)CC1", "binding response (% of control)": "45% [inhibitor] (active)"}, {"smiles": "Cc1nn(-c2ccccc2)c(Cl)c1C(=O)Nc1ccccc1", "binding response (% of control)": "98%"}, {"smiles": "COc1ccc(S(=O)(=O)NC(C)C(=O)NCc2ccncc2)cc1Cl", "note": "(stereo not drawn)", "binding response (% of control)": "99%"}, {"smiles": "Cc1[nH]n(-c2ccccc2)c(=O)c1/C=N/NC(=O)c1ccoc1C", "binding response (% of control)": "108%"}, {"smiles": "CC1(c2ccc3ccccc3c2)NC(=O)NC1=O", "note": "(stereo not drawn)", "binding response (% of control)": "106%"}, {"smiles": "Cc1cn(COC/C=C/c2ccccc2)c(=O)[nH]c1=O", "binding response (% of control)": "-2% [inhibitor] (active)"}, {"smiles": "COc1ccc(N(C(=O)c2snc(C(N)=O)c2N)C(C(=O)NC2CCCC2)c2ccco2)cc1OC", "note": "(stereo not drawn)", "binding response (% of control)": "101%"}, {"smiles": "CCn1c(SCC(=O)NC2=NCCS2)nnc1C(C)NC(=O)c1ccccc1F", "note": "(stereo not drawn)", "binding response (% of control)": "95%"}, {"smiles": "CC(C)(C)NC(=O)c1cc(NC(=O)c2ccco2)cc(NC(=O)c2ccco2)c1", "binding response (% of control)": "101%"}, {"smiles": "COc1ccc(C2CC(=O)Nc3cc(C)c(C)cc32)c(OC)c1OC", "note": "(stereo not drawn)", "binding response (% of control)": "0% [inhibitor] (active)"}, {"smiles": "O=C(O)c1cc(Cl)c(Cl)cc1C(=O)Nc1cccc2ncccc12", "binding response (% of control)": "128% (active)"}, {"smiles": "O=C(CCc1nnc2ccc(NCCCN3CCCC3=O)nn12)NCc1ccccc1Cl", "binding response (% of control)": "101%"}, {"smiles": "Cc1nc2nc[nH]n2c(=O)c1C/C=C/c1ccccc1", "binding response (% of control)": "84%"}, {"smiles": "CC(=O)Nc1ccc(S(=O)(=O)N(C)c2nc3ccccc3nc2Cl)cc1", "binding response (% of control)": "103%"}, {"smiles": "COc1ccccc1Nc1ncc(C(C)=O)c(C)n1", "binding response (% of control)": "104%"}, {"smiles": "O=C(Cn1cnc([N+](=O)[O-])n1)NCCc1ccccc1", "binding response (% of control)": "102%"}, {"smiles": "COc1ccc(CCN(C)C(=O)C23CC4CC(CC(Cl)(C4)C2)C3)cc1OC", "binding response (% of control)": "102%"}, {"smiles": "COCc1cc(C)nc2sc(C(=O)NC3CCCCC3)c(N)c12", "binding response (% of control)": "101%"}, {"smiles": "COc1cc(S(=O)(=O)Nc2ncn[nH]2)ccc1Cl", "binding response (% of control)": "102%"}, {"smiles": "CC1(C)C=Cc2c(ccc3c2OC[C@@H](c2ccc(O)cc2O)C3)O1", "binding response (% of control)": "108%"}, {"smiles": "CC(=O)Cn1cnc2c(cnn2-c2ccccc2)c1=O", "binding response (% of control)": "102%"}, {"smiles": "O=C(NCCC1=CCCCC1)c1ccc(Cl)c([N+](=O)[O-])c1", "binding response (% of control)": "153% (active)"}, {"smiles": "COc1cccc2sc(N(CCCN(C)C)C(=O)CCS(=O)(=O)c3ccccc3)nc12", "binding response (% of control)": "97%"}, {"smiles": "COc1ccc(S(=O)(=O)N2CCOCC2)cc1C(=O)NC1CCCCC1", "binding response (% of control)": "103%"}]}]}
